Measurements taken from PubChem BioAssay.
Unmarked numbers belong to inactive results. For some assays here: Results with a measured potency or affinity are listed apart. Calls of active or inactive are those of the source. Unless noted, no rule for the calls is given here.

Legend:
[1] = antimalarial activity against Dd2 strain (AID 2302;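 active = growth inhibition above 50% at the single 2 µM test dose, taken to imply half-maximal potency below 2 µM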;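 also: 0% = DMSO untreated growth and 100% = chloroquine plus artemisinin killed control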); conditions: P. falciparum Dd2 in RBCs, LDH growth readout, 72 h; at 2 µM; hits give high values
[2] = HepG2 cytotoxicity, primary screen, cytotoxicity control for P. falciparum antimalarial project, cell-based, ATP luminescence (AID 2303;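 active = inhibition above 50%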;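 also: 0% = DMSO wells and 100% = digitonin-killed cells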); conditions: HepG2 viability, 24-48 h, at 10 µM, hits give high values
[3] = target: L-lactate dehydrogenase (Plasmodium falciparum (isolate CDC / Honduras)) (UniProt Q27743); experiment: PfLDH activity inhibition – cell lysate, 3D7 strain, counter-screen for P. falciparum growth inhibition project (AID 2304);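 also: 0% = vehicle and 100% = reference inhibitor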; conditions: P. falciparum 3D7 crude extract, LDH APAD/NBT absorbance; at 2 µM; hits give high values
L-lactate dehydrogenase (Plasmodium falciparum (isolate CDC / Honduras)), sequence (Q27743 whole entry, looked up): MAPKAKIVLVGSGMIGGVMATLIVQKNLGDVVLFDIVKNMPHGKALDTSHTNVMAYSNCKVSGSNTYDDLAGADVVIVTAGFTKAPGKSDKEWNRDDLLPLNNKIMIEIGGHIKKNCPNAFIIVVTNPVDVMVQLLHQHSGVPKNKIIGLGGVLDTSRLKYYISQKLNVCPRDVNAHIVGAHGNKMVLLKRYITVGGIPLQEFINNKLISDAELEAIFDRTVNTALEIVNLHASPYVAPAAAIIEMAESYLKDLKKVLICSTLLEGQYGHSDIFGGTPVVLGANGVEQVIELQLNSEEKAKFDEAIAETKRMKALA

[4] = inhibition of 3D7 malaria parasite growth – strain 3D7 (AID 2306);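 also: 0% = DMSO wells and 100% = chloroquine plus artemisinin control wells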; conditions: P. falciparum 3D7 erythrocytic growth, LDH absorbance, 72 h; at 2 µM; hits give high values
[5] = target: Calcium-dependent protein kinase 1 (Plasmodium falciparum (isolate 3D7)) (UniProt P62344); experiment: PfCDPK1 kinase inhibitors, biochemical, TCAMS library (AID 1159585; cut-off not given, nearly all actives have IC50 up to about 0.98 µM;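 also: inhibitors leave more ATP so luminescence rises with inhibition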); conditions: recombinant PfCDPK1, Kinase-Glo ATP depletion luminescence
Calcium-dependent protein kinase 1 (Plasmodium falciparum (isolate 3D7)), sequence (P62344 whole entry, looked up): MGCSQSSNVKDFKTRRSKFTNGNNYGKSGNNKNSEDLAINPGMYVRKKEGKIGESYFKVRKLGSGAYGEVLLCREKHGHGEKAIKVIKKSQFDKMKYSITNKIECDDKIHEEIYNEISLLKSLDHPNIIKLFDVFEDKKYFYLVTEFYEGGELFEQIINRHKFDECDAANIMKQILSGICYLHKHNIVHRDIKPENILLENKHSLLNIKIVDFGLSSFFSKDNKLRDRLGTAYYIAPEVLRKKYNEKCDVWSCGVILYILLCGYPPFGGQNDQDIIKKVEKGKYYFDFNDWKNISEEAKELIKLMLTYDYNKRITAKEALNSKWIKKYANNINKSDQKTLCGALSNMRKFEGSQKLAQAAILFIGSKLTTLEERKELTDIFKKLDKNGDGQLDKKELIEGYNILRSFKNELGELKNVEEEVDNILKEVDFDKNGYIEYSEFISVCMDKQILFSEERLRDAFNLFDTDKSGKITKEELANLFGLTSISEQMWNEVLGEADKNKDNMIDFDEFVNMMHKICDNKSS

[6] = target: Plasmodium falciparum protein kinase 6 (PK6, PF3D7_1337100) (UniProt Q8IDW1); experiment: PfPK6 kinase inhibitors, biochemical, TCAMS library (AID 1159586); conditions: recombinant PfPK6, Kinase-Glo ATP depletion luminescence
Plasmodium falciparum protein kinase 6 (PK6, PF3D7_1337100), sequence (Q8IDW1 1-305): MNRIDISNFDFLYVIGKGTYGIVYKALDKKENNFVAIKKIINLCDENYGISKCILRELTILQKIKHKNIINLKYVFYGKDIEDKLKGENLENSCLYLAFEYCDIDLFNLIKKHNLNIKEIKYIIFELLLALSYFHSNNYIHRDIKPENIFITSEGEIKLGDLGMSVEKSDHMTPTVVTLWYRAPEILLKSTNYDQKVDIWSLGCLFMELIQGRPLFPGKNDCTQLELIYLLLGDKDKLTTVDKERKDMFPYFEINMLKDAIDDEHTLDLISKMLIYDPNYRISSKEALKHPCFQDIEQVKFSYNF

[7] = target: Protein kinase 7 (PK7), Plasmodium falciparum 3D7 (PF3D7_0213400) (UniProt Q7YTF7); experiment: inhibition of Plasmodium PK7 catalytic activity – biochemical, TCAMS antimalarial set, Kinase-Glo luminescence (AID 1159587); conditions: recombinant PfPK7, Kinase-Glo ATP depletion luminescence
Protein kinase 7 (PK7), Plasmodium falciparum 3D7 (PF3D7_0213400), sequence (Q7YTF7 1-343): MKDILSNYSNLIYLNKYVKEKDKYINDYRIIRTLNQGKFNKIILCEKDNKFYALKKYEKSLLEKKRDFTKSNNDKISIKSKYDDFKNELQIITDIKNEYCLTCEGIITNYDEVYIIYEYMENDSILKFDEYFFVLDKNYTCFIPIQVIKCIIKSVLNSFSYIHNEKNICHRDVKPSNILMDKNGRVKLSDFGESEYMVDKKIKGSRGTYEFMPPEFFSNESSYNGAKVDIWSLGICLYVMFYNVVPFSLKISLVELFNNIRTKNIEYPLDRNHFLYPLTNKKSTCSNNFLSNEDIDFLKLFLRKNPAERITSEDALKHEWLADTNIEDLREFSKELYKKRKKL

[8] = target: Calcium-dependent protein kinase 4 (Plasmodium falciparum (isolate 3D7)) (UniProt Q8IBS5); experiment: PfCDPK4 kinase inhibitors, biochemical, TCAMS library (AID 1159588; cut-off not given, nearly all actives have IC50 up to about 0.91 µM); conditions: recombinant PfCDPK4, Kinase-Glo ATP depletion luminescence
Calcium-dependent protein kinase 4 (Plasmodium falciparum (isolate 3D7)), sequence (Q8IBS5 whole entry, looked up): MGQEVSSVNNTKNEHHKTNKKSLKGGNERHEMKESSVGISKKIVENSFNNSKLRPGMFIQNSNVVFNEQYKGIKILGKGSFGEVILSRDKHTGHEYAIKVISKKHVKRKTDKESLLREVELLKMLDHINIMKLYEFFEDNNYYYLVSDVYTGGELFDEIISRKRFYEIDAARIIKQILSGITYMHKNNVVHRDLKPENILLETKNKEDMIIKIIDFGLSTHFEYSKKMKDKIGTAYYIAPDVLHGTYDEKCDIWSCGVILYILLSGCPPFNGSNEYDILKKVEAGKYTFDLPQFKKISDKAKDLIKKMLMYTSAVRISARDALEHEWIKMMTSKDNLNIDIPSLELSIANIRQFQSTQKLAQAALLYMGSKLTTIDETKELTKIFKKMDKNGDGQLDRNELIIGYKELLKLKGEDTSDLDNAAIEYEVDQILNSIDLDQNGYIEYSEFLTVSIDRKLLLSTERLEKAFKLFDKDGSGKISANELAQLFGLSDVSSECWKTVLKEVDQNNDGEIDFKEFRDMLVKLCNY

Structure (SMILES)	growth inhibition [1]	inhibition [2]	inhibition [3]	growth inhibition [4]	outcome [5]	outcome [6]	outcome [7]	outcome [8]
O=C(/C=C/c1ccc(Br)cc1)NCCCCCN1CCC(c2c[nH]c3ccccc23)CC1	19%	73% (active)	-2%	99% (active)	inactive	inactive	inactive	inactive
Fc1cccc(COc2ccc(Nc3ncnc4ccc(C#C[C@H]5CCCN5)cc34)cc2Cl)c1	26%	7%	-2%	91% (active)	inactive	inactive	inactive	inactive
CCC[C@@H]([C@@H](CC1CCC(C)CC1)C(=O)N[C@@H](CCCCNC(=O)c1ccccn1)C(=O)Nc1nccs1)N(O)C=O (stereo partly specified)	79% (active)	25%	-1%	101% (active)	inactive	inactive	inactive	inactive
Nc1cccc(CNCc2cccc(-c3cccc(-c4nc5ccc(C(F)(F)F)cc5[nH]4)c3)c2)c1	96% (active)	8%	1%	102% (active)	inactive	inactive	inactive	inactive
CCc1ccc(-c2cnc(N)c3cc(-c4ccnc(N)n4)ccc23)cc1	70% (active)	37%	0%	92% (active)	inactive	inactive	inactive	inactive
CC(=O)Oc1cc(C(=O)Nc2ccc(Cl)cc2)cc2ccccc12	47%	16%	-3%	88% (active)	inactive	inactive	inactive	inactive
COc1ccc(-n2cc(CNCCCn3ccnc3)c(-c3cccc(F)c3)n2)cc1	17%	21%	0%	98% (active)	inactive	inactive	inactive	inactive
Cc1cnc2cc3c(cc2c1N1CCN(C)CC1)NCC3	69% (active)	12%	3%	102% (active)	inactive	inactive	inactive	inactive
O=C1c2ccccc2C(=O)N1c1ccc(S(=O)(=O)N2CCOCC2)cc1	-1%	-1%	3%	94% (active)	inactive	inactive	inactive	inactive
O=C(NCCc1ccccc1)c1cc(-c2cccnc2)cnc1NCC1CC1	35%	3%	6%	93% (active)	inactive	inactive	inactive	inactive
CCNc1cc(C(=O)N[C@@H](Cc2ccccc2)[C@H](O)CNC(C)(C)CSCC(C)C)cc(N2CCCC2=O)c1	97% (active)	-20%	-7%	101% (active)	inactive	inactive	inactive	inactive
O=C1c2ccccc2CN1CCCN1CCC(Oc2ccc(F)cc2)CC1	1%	14%	3%	97% (active)	inactive	inactive	inactive	inactive
Cc1ccc(OCCCCON2C(N)=NC(N)=NC2(C)C)cc1C	97% (active)	61% (active)	-3%	94% (active)	inactive	inactive	inactive	inactive
COc1ccc2nccc([C@@H](O)CN3CCC(NCc4ccc5c(c4)sc(=O)n5C)CC3)c2c1	72% (active)	10%	-6%	100% (active)	inactive	inactive	inactive	inactive
Cc1[nH]c(C)c(-c2ccc(-c3ccc(Cl)cc3)nc2)c(=O)c1Cl	96% (active)	8%	3%	95% (active)	inactive	inactive	inactive	inactive
CCC(C)NS(=O)(=O)c1ccc2nc(Nc3ccc(C)c(Cl)c3)n([C@H](C)C(C)(C)C)c2c1 (stereo partly specified)	100% (active)	8%	-5%	98% (active)	inactive	inactive	inactive	inactive
Cc1ccccc1CN1CCCN(Cc2ccc(C(=O)Nc3ccc(C(C)(C)C)cc3)cc2)CC1	5%	52% (active)	-1%	89% (active)	inactive	inactive	inactive	inactive
CCCCCCCN1CC[C@@H](CCCc2ccnc3ccc(OCCCCNC(N)=O)cc23)[C@@H](CC)C1	18%	41%	-3%	93% (active)	inactive	inactive	inactive	inactive
CCCC1(NC[C@@H](O)[C@H](Cc2ccccc2)NC(=O)c2cc(NCC)cc(N3CCCCS3(=O)=O)c2)CCC1	86% (active)	-8%	-1%	100% (active)	inactive	inactive	inactive	inactive

Structure (SMILES)	growth inhibition [1]	inhibition [2]	inhibition [3]	growth inhibition [4]	outcome [5]	outcome [6]	outcome [7]	outcome [8]
Cc1ccc(Cc2c(C)nc3nc(N)nc(N)c3c2C)cc1	1%	60% (active)	5%	93% (active)	inactive	inactive	inactive	inactive
CC(=O)N(C)c1cccc(C(=O)Nc2ccc(-c3cccc(-c4nc5c(C)cccc5[nH]4)c3)cc2)c1	68% (active)	86% (active)	-2%	97% (active)	inactive	inactive	inactive	inactive
COc1ccc(C2CCC(NCCCCNC(=O)c3ccc(NC(=O)c4ccc(Cl)cc4)cc3)CC2)cc1 (stereo unspecified)	7%	23%	-6%	99% (active)	inactive	inactive	inactive	inactive
CC(=O)N(Cc1ccc(CC(C)NCCc2cccc(Cl)c2)cc1)Cc1ccc(CC(C)NCCc2cccc(Cl)c2)cc1 (stereo unspecified)	94% (active)	98% (active)	-4%	101% (active)	inactive	inactive	inactive	inactive
CC(=Nc1ccc(Cl)c(Cl)c1)N(C)C	0%	-6%	2%	98% (active)	inactive	inactive	inactive	inactive
c1cc(-c2ccc(CNCCCN3CCOCC3)cc2)cc(-c2nc3ccccc3[nH]2)c1	-1%	26%	-2%	100% (active)	inactive	inactive	inactive	inactive
O=C(NCc1ccc(C(=O)N2CCC(N3CCCCC3)CC2)cc1)c1cc(-c2cccc(C(F)(F)F)c2)ccc1O	58% (active)	-3%	1%	100% (active)	inactive	inactive	inactive	inactive
CC(C)CNCc1cccc(-c2ccccc2CN(C(=O)NCCc2ccccc2)C2CCN(Cc3ccccc3)CC2)c1	82% (active)	42%	-6%	89% (active)	inactive	inactive	inactive	inactive
CCCCCCCCc1c(C)[nH]c(C)c(I)c1=O	77% (active)	5%	4%	91% (active)	inactive	inactive	inactive	inactive
FC(F)(F)c1ccc2nc(-c3ccc(-c4ccc(CNCCN5CCNCC5)cc4)cc3)[nH]c2c1	74% (active)	13%	-4%	92% (active)	inactive	inactive	inactive	inactive
Nc1ccn([C@@H]2O[C@H](COC(c3ccccc3)(c3ccccc3)c3ccccc3)[C@@H](O)[C@@H]2O)c(=O)n1	2%	26%	1%	93% (active)	inactive	inactive	inactive	inactive
Cc1[nH]c(C)c(-c2ccc(-c3ccc(OC(F)(F)F)cc3)nc2)c(=O)c1Br	97% (active)	26%	3%	97% (active)	inactive	inactive	inactive	inactive
CCOC(=O)CNC(=O)N(CCN(Cc1ccccc1)C(=O)NCC(=O)OCC)Cc1ccccc1	-1%	9%	5%	98% (active)	inactive	inactive	inactive	inactive
CC1(C)N=C(N)N=C(N)N1OCCCc1ccccc1	94% (active)	64% (active)	1%	96% (active)	inactive	inactive	inactive	inactive
CCN1CCN(c2cc(C)c3cc(NC(=O)c4ccc(OC)c([N+](=O)[O-])c4)ccc3n2)CC1	93% (active)	25%	0%	100% (active)	inactive	inactive	inactive	inactive
Clc1cc(Cl)c2c(c1)C(NCCCNc1nc3ccccc3[nH]1)CCO2 (stereo unspecified)	31%	28%	-4%	101% (active)	inactive	inactive	inactive	inactive
Cc1cccc(NC(=O)c2ccc(C(=O)NC3CCN(CC4CCCCC4)C3)cc2)c1 (stereo unspecified)	3%	17%	-3%	88% (active)	inactive	inactive	inactive	inactive
COc1ccc2nc3cc(Cl)ccc3c(Nc3ccc(C(=O)O)cc3)c2c1	95% (active)	-7%	6%	94% (active)	inactive	inactive	inactive	inactive
